# The panel holds about 83,000 compounds, 20% with a hit somewhere; the sample as a whole holds those more often.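 Each cell line was grown in a 96-well plate and treated with one concentration of compound for 48 hours. Values below 10 were considered active.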 Unmarked numbers belong to inactive results. Active and inactive are the calls of the source.
# Columns and labels:
# Test in all cases: NCI-60 one-dose screen, 48 h (100 = growth as untreated, 0 = no growth, -100 = all killed)
# Details in all cases: 10 µM unless noted
# [1] = system: NCI-H23 lung
# [2] = system: NCI-H226 lung
# [3] = system: NCI-H322M lung
# [4] = system: HOP-62 NSCLC
# [5] = system: HOP-92 NSCLC
# [6] = system: NCI-H522 lung
# [7] = system: A549/ATCC NSCLC
# [8] = system: 786-0 renal
# [9] = system: COLO 205 colon
# [10] = system: DU-145 prostate
# [11] = system: K-562 leukemia
# [12] = system: MALME-3M melanoma
# [13] = system: MDA-MB-231 breast
# [14] = system: RXF 393 renal
# [15] = system: SF-268 CNS
# [16] = system: SF-295 CNS
# [17] = system: SF-539 CNS
# [18] = system: UACC-257 melanoma
# [19] = system: M14 melanoma
# [20] = system: NCI-H460 lung
Structure (SMILES),growth [1],growth [2],growth [3] [%],growth [4],growth [5],growth [6],growth [7] [%],growth [8] [%],growth [9],growth [10],growth [11],growth [12],growth [13],growth [14],growth [15],growth [16],growth [17],growth [18],growth [19],growth [20]
O=[N+]([O-])c1ccc(Nc2nc(NCCN3CCOCC3)ncc2[N+](=O)[O-])cc1,89.9%,92%,85,96%,89.9%,72.6%,98.9,92.6,97.1%,92.5%,103%,91%,95.8%,63%,93.8%,98.6%,93.9%,109%,95%,–
COc1cccc(-c2nc3sccn3c2-c2ccnc(NCCNS(=O)(=O)c3ccccc3)c2)c1,18.9%,18.7%,58.3,36.8%,21.9%,29.8%,10.3,38.9,21.6%,20.5%,11.1%,43.1%,58.9%,47.5%,31.9%,10.8%,66.9%,42.5%,22.5%,–
O=C(CN(C(=O)Cn1c(=O)n2nnnc2c2ccccc21)c1ccccc1C(F)(F)F)Nc1ccc(C(F)(F)F)cc1,103%,104%,107,107%,92.8%,98%,104,103,112%,110%,101%,103%,104%,116%,103%,104%,101%,115%,102%,–
Cn1c(=O)[nH]c(=O)c2nc(CCC(=O)NCCC(=O)O)c(=O)[nH]c21,97.5%,88.3%,100,105%,98.2%,96.5%,103,109,109%,113%,104%,98.9%,110%,112%,98.2%,102%,95.7%,101%,111%,–
Nc1n[nH]c2ccc([C@@H]3Nc4ccc5[nH]ncc5c4[C@H]4C5C=CC(C5)[C@@H]34)cc12 (some centres not stated),14.1%,-6.81% (active),43.8,41.8%,61.2%,14.3%,20.1,30.3,2.87% (active),8.03% (active),8.61% (active),43.1%,25.5%,17.8%,20.3%,1.53% (active),-31.4% (active),68.6%,4.56% (active),–
CC(C)(C)c1cc(C(C)(C)C)cc(S(=O)(=O)Nc2cc3ccccc3cc2C(=O)NCCN)c1,85.7%,73.8%,64.2,83.1%,50%,48%,38.6,86.3,-85.6% (active),22.5%,-37% (active),55%,5.92% (active),29.1%,69.3%,12.4%,96%,81%,-59.9% (active),–
N#CCCN=Nc1c(O)[nH]c2ccc([N+](=O)[O-])cc12,94.9%,96%,98,99.4%,102%,78.8%,114,104,109%,111%,105%,110%,90%,106%,94.9%,105%,94.9%,119%,101%,–
CC(C)(C)CC(C)(C)c1ccc(OCCOCC[N+](C)(C)Cc2ccccc2)cc1,2.23% (active),31.6%,47.7,-56.7% (active),-58.7% (active),-44.9% (active),25.5,–,-86.5% (active),39.4%,-35.4% (active),-16.4% (active),-88.2% (active),0.0752% (active),-54.1% (active),41.8%,-64.9% (active),-90.8% (active),-27.5% (active),1.33% (active)
